# IEC-6 cytotox = IEC-6 cytotoxicity, counter-screen for KLF5 inhibitors; 290,000 compounds, 0.78% hits; inhibition, % at 5 µM; luminescence viability; in the data active = inhibition above about 22%
# Ba/F3 V617F tox = reduce viability of Ba/F3 cells dependent on JAK2V617F | Ba/F3 EpoR-JAK2V617F viability, ATP luminescence | AID 1446 | inhibition, % at 5.6 µM | 220,000 compounds, 1.1% hits;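 active = inhibition above the campaign mean plus 3 SD over all tested compounds, cut at about 24% in these data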;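 note: cytokine-independent growth of Ba/F3 cells driven by EpoR plus mutant JAK2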
# BaF3 parental = counter-screen for JAK2V617F inhibitors: parental Ba/F3 viability inhibitors; CellTiter-Glo ATP luminescence; inhibition, % at 5.6 µM; 220,000 compounds, 1.1% hits;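 active = inhibition above a per-campaign cutoff, the mean inhibition of all tested compounds plus 3 SD, cut at about 27% in these data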
# APP 5UTR inh = APP translation inhibition; SH-SY5Y APP 5'UTR-luciferase reporter, luminescence; inhibition, % at 2 µM; 190,000 compounds, 0.82% hits; AID 1285;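 active = inhibition above a set limit, derived from the sample mean plus 3 SD, cut at about 45% in these data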
# KLF5 inhibitor = kruppel-like factor 5 inhibition. 290,000 compounds, 0.23% hits. inhibition, % at 5 µM. DLD-1 KLF5 promoter-luciferase reporter, luminescence;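 active = inhibition above a per-plate limit of that plate's mean compound inhibition plus 3 SD, cut at about 60% in these data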;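 note: higher means less KLF5 promoter-driven luciferase light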
# Hits are given with their value; . = inactive; / = no result shown. The list is not random: actives were taken first. Their share in the collection is about 1.8%.
SMILES,IEC-6 cytotox,Ba/F3 V617F tox,BaF3 parental,APP 5UTR inh,KLF5 inhibitor
Cc1ccc2oc(=O)c(/C=C(\O)C(C)(C)C)nc2c1,.,.,.,.,.
Cc1ccc(N2CCN(C(=S)Nc3ccc(Cl)cc3)CC2)cc1,.,/,/,/,.
CC(=O)/C=C1\N(C)c2ccc(C)cc2C1(C)C,.,41.6,38.9,.,.
CC(C)(C)NC(=O)COc1coc(CN2CCN(Cc3ccccc3)CC2)cc1=O,.,/,/,/,.
Fc1ccc(N2CCN(Cc3cn[nH]c3-c3ccccc3)CC2)cc1,.,.,.,/,.
O=C1C(Cl)=C(NCCCN2CCOCC2)C(=O)N1CCc1ccccc1,.,.,.,50.7,.
O=C(Nc1ccccc1F)C1CCCN1S(=O)(=O)c1cccc2nsnc12 (stereo not drawn),.,/,/,/,.
CCN(CC)C1CCN(C(=O)c2ccc(OC3CCN(Cc4ccccn4)CC3)cc2)C1 (stereo not drawn),.,/,/,/,.
COc1cc(C(=O)NCCOc2ccccc2)cc(OC)c1OC,.,/,/,/,.
C[N+]1(CC(=O)OC2CCCCCCCCCCC2)CCCC1,.,73,72,.,.
Cc1ccc(-n2c(-c3ccccc3)c[n+]3c2CCc2ccccc2-3)c(C)c1,27.0,100.3,81.2,.,.
COc1ccc2cc3[n+](cc2c1OC)CCc1cc2c(cc1-3)OCO2,.,71.7,62.8,.,.
CCN(CC)CC#CC(O)(c1ccccc1)c1ccccc1,.,.,.,49,.
CC1=CCC2C(=O)N(c3ccc(N4CCOCC4)cc3)C(=O)C2C1 (stereo not drawn),.,.,.,/,.
CCN1/C(=C/C=C/C=C/C=C/c2sc3ccccc3[n+]2CC)Sc2ccccc21,.,/,/,/,.
CC(=O)N1CCN(C2c3cccc4cccc(c34)C2NS(=O)(=O)c2ccccc2)CC1 (stereo not drawn),.,.,.,.,.
CCc1nnc(SCC(=O)Nc2ccc(F)cc2)o1,.,/,/,/,.
Cc1cccc(N2CC(C(=O)Nc3nnc(SCc4cccnc4)s3)CC2=O)c1 (stereo not drawn),.,/,/,/,.
CC(C)(C)C(=O)CC1(O)C(=O)N(Cc2ccccc2)c2ccccc21 (stereo not drawn),.,.,.,.,.
Cc1ccc(C(C(=O)NCC2CCCO2)N(C(=O)c2snc(C(N)=O)c2N)c2ccc(C)c(C)c2)o1 (stereo not drawn),.,/,/,/,.
CCOC(=O)N1CCN(C2CCCN(C(=O)c3cccc(N(C)C)c3)C2)CC1 (stereo not drawn),.,/,/,/,.
CCc1ccc(-c2nnn(CCC(=O)OC)n2)cc1,.,.,.,48.5,.
O=C(O)CC1Sc2nnc(COc3ccc(Cl)cc3)n2N=C1c1ccccc1 (stereo not drawn),.,/,/,/,.
COc1ccc(NC(=O)Cn2nnc(-c3ccccc3NS(=O)(=O)c3ccc(OC)cc3)n2)cc1,45.7,77.8,66.2,89.2,74.6
Cc1ccccc1CNc1nc(N)n(-c2ccccc2)n1,.,.,95.9,.,.
SMILES,IEC-6 cytotox,Ba/F3 V617F tox,BaF3 parental,APP 5UTR inh,KLF5 inhibitor
N#Cc1ccc(N/N=C/c2cn(-c3ccccc3)nc2-c2ccccc2)c([N+](=O)[O-])c1,.,.,.,75.3,.
CN1/C(=C\C(=O)c2cccc(S(=O)(=O)N3CCCCC3)c2)C(C)(C)c2ccccc21,.,.,.,.,.
Cc1ccc(Cl)cc1NC(=O)Nc1c(C)n(C)n(-c2ccccc2)c1=O,.,/,/,/,.
O=c1ccc(-c2ccccc2)nn1Cc1ccc(F)cc1Cl,.,/,/,/,.
Cc1cc(C)cc(NC(=O)/C=C/c2ccc([N+](=O)[O-])s2)c1,.,.,50,53,.
CC(Sc1nnc2ccccn12)C(=O)Nc1ncc(Cl)cc1Cl (stereo not drawn),.,.,.,.,.
CC(=O)Nc1ccc(NC(=O)CSc2nnc(NC(=O)c3cccc(F)c3)s2)cc1,.,/,/,/,.
CCc1ccc(NC(=O)CCS(=O)(=O)c2ccc(Cl)cc2)cc1,.,/,/,/,.
CCN(CC)CCN1C(=O)C2C(C(=O)Nc3cc(C)cc(C)c3)C3C=CC2(O3)C1C(=O)NC1CCCCC1 (stereo not drawn),.,/,/,/,.
Cc1ccc(/C=N/NC(=O)c2cccc([N+](=O)[O-])c2)o1,.,.,.,62.2,.
O=C(COc1ccccc1[N+](=O)[O-])N/N=C/C=C/c1ccco1,.,.,95.0,.,.
CCOc1ccc2c(c1)C(C)=CC(C)(C)N2S(=O)(=O)c1ccc(F)cc1,.,/,/,/,.
COc1cccc(/C=N/NC(=O)C(=O)N/N=C/c2cccc(OC)c2O)c1O,.,.,.,.,.
CCC(=O)NC1=C(Cl)C(=O)C(NC(=O)CC)=C(Cl)C1=O,73,.,.,/,.
COC(=O)Cc1n[nH]c(=S)[nH]c1=O,.,.,.,49.6,.
COC(=O)N/N=C/c1cn(CC(C)COc2ccccc2)c2ccccc12 (stereo not drawn),.,.,.,.,.
CC1(C)CC(=O)C2=C(C1)OC(N)=C(C#N)C21C(=O)N(CN2CCOCC2)c2ccccc21 (stereo not drawn),.,.,.,.,.
CC(C)CNC(=O)c1coc(=O)c(Br)c1,.,.,.,46.6,.
COc1cccc(C(=O)N(C)c2nnc(-c3ccncc3)s2)c1,.,.,.,.,.
COc1ccc(C2CC(c3c(O)cc(C)oc3=O)=NCCS2)c(OC)c1 (stereo not drawn),.,.,.,93,.
O=[N+]([O-])c1cc(CN2CCN(c3cccc(C(F)(F)F)c3)CC2)c2cccnc2c1O,.,.,.,65.2,.
COc1ccc(S(=O)(=O)N(CCCN2CCCC2=O)Cc2cc3cc(C)c(C)cc3[nH]c2=O)cc1,.,.,.,.,.
CN=c1scc(-c2ccc(F)cc2)n1/N=C/c1ccc(O)c(O)c1,.,97.8,36.1,.,.
CC12Cc3ccc4ccccc4c3C=C1C[N+](C)(C)C2 (stereo not drawn),.,27,40,.,.
Cc1c(NC(=S)/C=C2\N(C)c3ccccc3C2(C)C)c(=O)n(-c2ccccc2)n1C,.,.,49.8,.,.
SMILES,IEC-6 cytotox,Ba/F3 V617F tox,BaF3 parental,APP 5UTR inh,KLF5 inhibitor
COc1ccc(-c2csc(NC(=S)NC(=O)/C=C/c3ccco3)n2)cc1OC,.,.,.,75,.
CSc1ccccc1NC(=O)CSCc1ccc(C)cc1,.,.,.,.,.
COc1ccc(/C=N/NC(=O)c2ccc3ccccc3c2)cc1OS(=O)(=O)c1ccc(NC(C)=O)cc1,.,.,.,71.5,.
COc1ccc(OC)c(/C=N/NC(=O)c2c(C)nc3ccc(C)cn23)c1,.,/,/,/,.
CN1CCN(Cc2nc3ccccc3c(=O)n2Cc2nc(-c3cccc([N+](=O)[O-])c3)cs2)CC1,.,.,.,.,.
COCCn1cnc2cc(C)c(C)cc21,.,.,43.6,.,.
Cc1ccc(-n2c(SCC(=O)N3CCCc4ccccc43)nnc2-c2cccnc2)c(C)c1,.,.,.,.,.
CC(C)C(=O)NC(=S)/C=C1/N(C)c2ccccc2C1(C)C,.,30.4,56.9,.,.
O=C(/C=C/c1cccs1)Nc1ccc(Br)cn1,81,74,71,92,.
O=S(=O)(Cc1ccccc1)N1CCNCC1,.,/,/,/,.
